Experimental data as given in PubChem BioAssay AID1508600 (Functional Genomics Laboratory (NCATS/FGL), 2020).
Hit rate of the full screen: of about 53,000 sequences, about 3,700 (7%) were called active.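 How the source made its calls: active means gene knockdowns whose robust z-score for IL-1 alpha signal is at least 2 or at most -2, so actives lie on both sides; inactive means the rest.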 The entries come from a sample that favours actives as a whole.

Experiment: Components of the Cytosolic LPS Sensing Pathway: Gene Identification via Genome-wide siRNA Screen;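 further: robust z of the log signal after scaling to non-targeting control siRNA wells of the plate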
Details: RAW264.7 macrophages, IL-1a HTRF, actives lie on both sides, screened at 100 nM (by protocol), cells primed 5 h with Pam3CSK4 first
Outline: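 Three distinct siRNAs per gene were tested singly at 100 nM in RAW264.7 macrophages. Following Pam3CSK4 priming and 24 hour LipidA transfection, IL-1a secretion was read by HTRF.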

Sequence | z-score
GCACUCUGCCUGAAAUACCTT against Nlrp1a | -0.376 (inactive)
CGAUGUUUUCAUGAACGACTT against Tctex1d2 | 0.738 (inactive)
CCGACGAUUCCUGAAGCUATT against Tada3 | -0.275 (inactive)
GGUCAUCCUCAAGUCUCCUTT against Stmn3 | -2.28 (active)
GCGUGGCUGUCAUGUAUUUTT against Olfr231 | 0.247 (inactive)
GGAUUUAUUUGCCAACACUTT against Actbl2 | -2.28 (active)
GGACAGACGUGCACUUAGATT against Garnl3 | 0.875 (inactive)
CCUUCUUGAAAACUCCAAGTT against Lum | -0.862 (inactive)
GGAGAAGGAGAUGUCCAAUTT against Guca2b | 0.777 (inactive)
CCUUUUUUAUAUCCACUCATT against Bahcc1 | 1.22 (inactive)
GGAUAACACCACCAACUAUTT against Akap8l | 0.456 (inactive)
CGAGAUGGGAGAUUGAAAUTT against Ms4a8a | 0.47 (inactive)
GCUUCUGUAAAUCCCAUAUTT against Olfr26 | -0.0814 (inactive)
GGAGCAUCACUCUUAACAUTT against Krt71 | 1.58 (inactive)
GGAGGAACUCCUAAAGAAGTT against Galntl5 | -0.511 (inactive)
GGGUGUUUUUAAGUGUCCCTT against Zfp574 | 0.475 (inactive)
GGGCCAUAAGAUCUGUACUTT against Ccl24 | 0.472 (inactive)
CGAGCACACUUUUGAAGAATT against Gm5089 | 1.33 (inactive)
GGAGUUAAUUGCCCGCAACTT against Rab19 | 0.588 (inactive)
GGUGGCUAUAACAGAGCCUTT against Rdh18-ps | 0.173 (inactive)
GCUGAUGACCACUGAGUUUTT against Tsr2 | 1.34 (inactive)
GGCCAUAUCUUAAAGUUAATT against Hcfc1r1 | -0.246 (inactive)
GGUAAACCAAACAAAACCATT against Rpl35a | 0.264 (inactive)

Sequence | z-score
GGAGCAUUCUCCAUCUAGCTT against Dennd2d | -1.41 (inactive)
GGUUAGUUCCUUAAAUUCCTT against BC016579 | 1.21 (inactive)
GGUUCAAUUCAAGUCUUUATT against Olfr195 | 0.339 (inactive)
CCUAAGGUCAAGAUAUAGCTT against Cep55 | 0.121 (inactive)
CCAUUUUUGCUCAAUUUGCTT against Eif1ax | -0.943 (inactive)
GCAGUUAUCCGUAUUUAAATT against Ctnnbl1 | 1.18 (inactive)
GGUAGUAGGAGGAAUGACGTT against Ccdc93 | -0.353 (inactive)
CGACUACCUGGAUAUCUACTT against Efna2 | -0.292 (inactive)
GGCUGAGGAGAUAACCAUATT against Nemp2 | -0.701 (inactive)
GCUGUCCUUCUAUAACCCATT against Frmd5 | -1.68 (inactive)
GGGAGAGAACGUGUUCUUCTT against P2rx6 | -0.477 (inactive)
GGAACAAACCAAGUUCACATT against Kcnip2 | -0.66 (inactive)
GAGCCAUAUACCUCGUCCUTT against Mier2 | -0.531 (inactive)
GGCUGUAUACCAAUAAAAATT against B4galt6 | -0.855 (inactive)
GGCUGUGUCAUCACCAUCUTT against Acot7 | -1.31 (inactive)
GGGUAUGAGUGCAGACUAUTT against Zcchc9 | 0.803 (inactive)
CGGCGACAUUGUUUUGCUATT against Acvr2a | 1.19 (inactive)
CGUAUUCUGGUAGUGAAGGTT against Olfr1384 | -2.3 (active)
GGAGAUCAAAGAAUCUUGGTT against Arhgap45 | -4.45 (active)
GGUCUUCAAUUUCUUCAAATT against 4930430F08Rik | 0.928 (inactive)
GCAUUAAUUGCUUCUCUUATT against Nup155 | -2.35 (active)
CCUAUACACCCAUUUUUAATT against Arl2bp | 0.163 (inactive)
GGAGAACAUGGAGACUAUUTT against Ramp1 | -0.756 (inactive)

Sequence | z-score
GCACUAUGGUAUUGAAAUUTT against Armc5 | 0.635 (inactive)
GGCUAAAGGCCUUCUUUUUTT against Reep3 | 0.622 (inactive)
GCGUGGUGUAUUUGAAUCATT against Ch25h | 2.31 (active)
CGGCAGAAGGGUUUUUAUGTT against Rnf126 | -0.365 (inactive)
GCUCAACAGCAGUGACGAUTT against Nras | -0.701 (inactive)
GCUCCACACUACGUGUCAUTT against Olfr476 | 1.66 (inactive)
GGAGGAUAUGAGCAAGUACTT against Isg20 | -0.476 (inactive)
GGACUGAUUGUUUUAUGCUTT against Gdap10 | -1.06 (inactive)
GGUUUCCAGUUAUCUUAAUTT against Glipr1l2 | 1.46 (inactive)
GGAAGAGAGAUUCCUAUAGTT against Sec11a | -2.03 (active)
GGACACAACUCAUUUUCAGTT against Prg3 | -1.61 (inactive)
GCCAAUGCCCUUGUGCAAATT against Olfr344 | 0.301 (inactive)
GCACUUGCUUCAAGUAAUATT against Ankrd52 | -0.0516 (inactive)
GCGGUUUCGAACAAUCACGTT against Rab8a | -2.4 (active)
GCAGGACUUACAUGAGAAUTT against Fam13c | 0.534 (inactive)
GUUGAUGGAAACCAUGGAATT against Phf11d | -0.504 (inactive)
GCCUGAAAUCAACUCCACCTT against F2 | 2.21 (active)
GCUUGCUAGAUUGGUGUUGTT against Arhgap17 | 3.32 (active)
GGGUGCAUAAGCAAGCUGUTT against Nkiras2 | -0.992 (inactive)
GGCUGUAUCCUGACAGCAATT against Olfr231 | 0.213 (inactive)
GGCCUUUCACAACAUAAAATT against Chil6 | -0.808 (inactive)
GGGUGAAAAUGGCAUUGUUTT against Col1a2 | 0.56 (inactive)
